An excerpt weighted towards active compounds, which were near 2.1% of everything screened.
BaF3 parental: counter-screen for JAK2V617F inhibitors: parental Ba/F3 viability inhibitors | CellTiter-Glo ATP luminescence | inhibition, % at 5.6 µM | 1.1% of 220,000 active | AID 1486;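 active means inhibition above a per-campaign cutoff, the mean inhibition of all tested compounds plus 3 SD, cut at about 27% in these data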;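 further: 0% = DMSO wells and 100% = JAK Inhibitor I control wells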
IEC-6 cytotox: IEC-6 cytotoxicity, counter-screen for KLF5 inhibitors; luminescence viability; inhibition, % at 5 µM; 0.78% of 290,000 active; in the data active means inhibition above about 22%;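 further: 0% = plate median of test compound wells and 100% = cytotoxic reference compound wells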
aSyn UTR inh: 5' untranslated region of α-synuclein, MLPCN primary screen; alpha-synuclein 5'UTR reporter, inhibitor activity; inhibition, % (tested at 7.5 µM); 0.82% of 300,000 active; in the data active means inhibition above about 60%; inconclusive means no clear call, values can overlap the other calls;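 further: H4 neuroglioblastoma cells stably carrying SNCA 5'UTR luciferase fusion; 0% = DMSO wells and 100% = positive control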
KLF5 inh: kruppel-like factor 5 inhibition; DLD-1 KLF5 promoter-luciferase reporter, luminescence; inhibition, % at 5 µM; 0.23% of 290,000 active;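 active means inhibition above a per-plate limit of that plate's mean compound inhibition plus 3 SD, cut at about 60% in these data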;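 further: 0% = DMSO wells and 100% = LY294002 at 200 µM; higher means less KLF5 promoter-driven luciferase light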
Ba/F3 V617F tox: loss of viability in JAK2V617F-driven Ba/F3 cells | Ba/F3 EpoR-JAK2V617F viability, ATP luminescence | inhibition, % at 5.6 µM | 1.1% of 220,000 active | AID 1446;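 active means inhibition above the campaign mean plus 3 SD over all tested compounds, cut at about 24% in these data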;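 further: cytokine-independent growth of Ba/F3 cells driven by EpoR plus mutant JAK2; 0% = DMSO-treated cells and 100% = JAK inhibitor I control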
APP 5UTR inh: APP translation inhibition | inhibition, % at 2 µM | 0.82% of 190,000 active | SH-SY5Y APP 5'UTR-luciferase reporter, luminescence;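 active means inhibition above a set limit, derived from the sample mean plus 3 SD, cut at about 45% in these data; inconclusive means one replicate passes the limit while the other fails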
An asterisk follows results filed as active; ? = inconclusive; . = not tested or not shown.

SMILES	BaF3 parental	IEC-6 cytotox	aSyn UTR inh	KLF5 inh	Ba/F3 V617F tox	APP 5UTR inh
Cc1ccc(C2Cc3cc(O)c(O)cc3CN2)cc1 (centres undefined)	.	.	89*	.	.	.
CC(C)CNS(=O)(=O)c1ccc(CCC(=O)NCc2ccco2)cc1	2	-2	12	-3	-3	-16
COc1ccc(CC(=O)Nc2ccc(-c3cn4ccccc4n3)cc2)cc1	3	5	-124	-85	-3	58*
Cc1ccccc1NC1=C/C(=N\S(=O)(=O)c2cccs2)c2ccccc2C1=O	2	0	114*	-20	-1	10
COC(=O)C[C@](O)(CCCC(C)(C)O)C(=O)O[C@@H]1C(OC)=C[C@]23CCCN2CCc2cc4c(cc2[C@H]13)OCO4	.	.	127*	.	.	.
Cc1c(Br)c(O)c(Br)c(O)c1/C=N/n1c(-c2ccccc2)n[nH]c1=S	.	0	62*	10	.	.
O=C(COC(=O)Cc1ccc(F)cc1)NC(=O)c1ccccc1	.	.	4	.	.	.
O=[N+]([O-])c1cccc(NC(=S)Nc2nc(-c3ccc(Cl)cc3Cl)cs2)c1	.	7	73*	8	.	.
COc1cc(F)ccc1S(=O)(=O)N1CCN(Cc2ccccc2)CC1	.	-8	-6	-17	.	.
CCN1CCN(Cc2ccc(NC(=O)Nc3ccccc3Cl)cc2)CC1	9	4	-87	-96	2	-141
O=C(Cc1cccs1)N1CCN=C1SCc1cccc(F)c1	0	1	16	-23	1	.
Clc1ccc(-n2ncc3c(N4CCCCCC4)ncnc32)cc1	0	3	78*	3	-4	-27
O=S(=O)(c1ccc2ccccc2c1)N1CCc2ccccc21	.	1	33	-21	.	.
Nc1cc(C(F)(F)F)ccc1NCCc1ccccn1	.	-4	-19	-38	.	.
O=C(NCCCO)c1cc2ccccc2[nH]1	5	-2	-9	-2	6	-11
O=C(NCCCN1CCOCC1)c1ccc2c(c1)N(Cc1c(F)cccc1Cl)C(=O)CS2	.	-1	17	-41	.	.
CN=C(NC1CCCCC1)c1ccc([N+](=O)[O-])cc1	.	-2	0	-18	.	.
Cc1c(NC(=O)C(C)Sc2ccccc2)c(=O)n(-c2ccccc2)n1C (centres undefined)	4	-5	-6	-14	3	58*
OCCC1CN(CC2CCCCC2)CCN1CC1CCCCC1 (centres undefined)	.	-2	-7	-21	.	.
CC(C)C(C(=O)Nc1ccc2c(c1)OCCO2)N1C(=O)c2ccccc2C1=O (centres undefined)	94*	-6	-3	12	0	-13
CCOc1ccc(/C=N/NC(=O)c2nnn(-c3nonc3N)c2-c2cccs2)cc1	.	-6	19	-9	.	.
COc1cccc(/C=N/NC(=O)c2ccc(=O)[nH]n2)c1O	0	2	-7	-6	0	.
CCOc1cc(NC(=S)NC)c(OCC)cc1NC(=O)c1ccc(OC)cc1	6	2	-10	7	1	-1
O=S(=O)(O)c1cccnc1SCc1ccccc1	.	.	-16	.	.	.
CN(CCOc1ccc(Br)cc1)C(=O)CNC(=O)c1ccc2ccccc2c1	.	3	18	-21	.	.
SMILES	BaF3 parental	IEC-6 cytotox	aSyn UTR inh	KLF5 inh	Ba/F3 V617F tox	APP 5UTR inh
Cc1ccc(NC(=O)Nc2cnccn2)cc1	.	-3	-118	-96	.	.
O=C(NCCNC(=O)c1cc(Cl)ccc1Cl)c1cnccn1	.	-1	-1	-27	.	.
O=C(O)c1ccc2c3c(ncnc13)-c1ccccc1C2=O	8	-1	107*	-3	3	3
CN(C)c1ccc(/C=C/c2nc3ccccc3s2)cc1	1	0	81*	53	1	-14
O=C(Nc1cccc(C(F)(F)F)c1)c1ccc2nc(-c3ccco3)c(-c3ccco3)nc2c1	49*	-1	16	1	3	-12
CN1/C(=C\C(=O)C[n+]2cccc(C(N)=O)c2)C(C)(C)c2ccccc21	0	-6	12	-4	-2	-12
COc1ccc(/C=N/NC(=O)CN(C)C(=O)OCc2ccccc2)cc1OC	.	-5	21	-22	.	.
O=C(Oc1cc(Cl)cc(Cl)c1)c1cnc2n(c1=O)CCS2	1	1	9	9	-2	.
CC(=O)Nc1ccc(S(=O)(=O)NCc2ccncc2)cc1	37*	-4	-8	-3	32*	-7
Nc1nc(C(=O)N2CCOCC2)nn1S(=O)(=O)c1ccc(Cl)cc1	13	-2	1	-11	7	4
O=C(Nc1nc2c(F)cc(F)cc2s1)c1ccccn1	6	13	73*	-109	-5	-18
NC(=O)c1ccc(N=Nc2c(-c3ccccc3)[nH]n(-c3ccccc3)c2=O)cc1	1	1	23	0	2	69*
O=C(N/N=C/c1cc(Cl)ccc1O)C(=O)Nc1ccccc1OC(F)(F)C(F)F	5	2	.	-6	0	60*
CCn1c(=N)c(C(=O)NC)cc2c(=O)n3cccc(C)c3nc21	.	.	.	.	.	-6
CC(=O)Nc1ccc(/C=C/c2ccc3c([N+](=O)[O-])cccc3n2)cc1	8	11	-164	-38	4	-65
Cc1cc(/C=N/n2c(COc3ccccc3C)nc3ccccc3c2=O)c(O)c([N+](=O)[O-])c1	9	8	5	-20	4	45*
Cc1ccc(C(=O)C[n+]2cc(-c3ccc(C)cc3)n3c2CCCCC3)cc1	89*	20	5	3	102*	-4
COc1ccc(C2=NCC(CSc3nnc(-c4ccc5c(c4)OCO5)o3)S2)cc1 (centres undefined)	51*	-1	-15	-16	-1	-1
COc1ccc(Br)cc1S(=O)(=O)N(CC(=O)N1CCN(C)CC1)c1ccccc1	.	6	10	-18	.	.
COc1ccc(NC(=O)CSc2nnc(-c3cc(C)[nH]n3)n2N)cc1	.	1	-1	-15	.	.
CC(=O)Nc1sc(NC(=O)c2ccc([N+](=O)[O-])cc2)nc1-c1cccs1	46*	8	-4	-5	11	.
Cc1nn(C)c(C)c1C(C)NC(=O)c1cc(COc2ccc(F)c(F)c2)on1 (centres undefined)	.	-8	-68	-89	.	.
N/C(=N\O)c1cn(Cc2ccccc2Cl)c2ccccc12	.	10	8	-26	.	.
COc1ccccc1N1CCN(S(=O)(=O)CCNC(=O)C2CCCC2)CC1	.	.	1	.	.	.
Cc1cc[n+](C2=C([O-])c3ccccc3C(=O)/C2=N\S(=O)(=O)c2cccs2)cc1C	7	-8	74*	-16	2	-7
O=C(C[N+]1(CC#Cc2ccccc2)CCCCC1)c1ccc(Cl)cc1	38*	9	-3	-10	0	-2
Oc1ccc(/C=N/N2CCN(C3c4ccccc4-c4ccccc43)CC2)cc1	-3	0	-8	-30	0	.
O=C(NCc1cccs1)C1CCN(c2ccc(S(=O)(=O)N3CCOCC3)cc2Cl)CC1	78*	76*	24	74*	73*	93*
Cn1c(COc2ccccc2O)[n+](C)c2ccccc21	.	6	12	-14	.	.

Screens (PubChem BioAssay)
